Measurements reported in PubChem BioAssay (NCI).
The panel holds about 79,000 compounds, 15% with a hit somewhere; the sample as a whole holds those more often. A number with no mark means an inactive call. The source made the active and inactive calls. Rule as the data show it: active = growth inhibition above about 70%; inactive = the rest.

Tests used:
[1] = NCI Yeast Anticancer Drug Screen. Data for the rad50 strain (AID 155);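 also: 0% = growth of vehicle-only cultures of the same strain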; conditions: S. cerevisiae rad50 strain growth inhibition; at 50.0 µM; stronger effect = higher value
Outline: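 A DNA repair-deficient yeast mutant serves as the test organism; compound-induced growth inhibition is calculated against vehicle-treated cells.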

[2] = NCI Yeast Anticancer Drug Screen. Data for the mec2-1 strain (AID 157); conditions: S. cerevisiae mec2-1 strain, at 50.0 µM, stronger effect = higher value
Outline: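 Test agents were screened against the mec2-1 yeast strain, with defined DNA repair or cell cycle alteration. Growth was scored as inhibition against vehicle-only controls.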

[3] = NCI Yeast Anticancer Drug Screen. Data for the sgs1 mgt1 strain (AID 161);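 also: 0% = growth of cultures given vehicle only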; conditions: S. cerevisiae sgs1 mgt1 strain, at 50.0 µM, stronger effect = higher value
Outline: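 Genetically altered yeast, compound exposure, growth inhibition relative to vehicle.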

[4] = NCI Yeast Anticancer Drug Screen. Data for the cln2 rad14 strain (AID 165);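 also: 0% = growth equal to vehicle treated cultures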; conditions: S. cerevisiae cln2 rad14 strain, at 50.0 µM, stronger effect = higher value
Outline: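 Growth of compound-exposed yeast (cln2 rad14 genotype) measured and expressed as inhibition relative to vehicle.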

[5] = NCI Yeast Anticancer Drug Screen. Data for the bub3 strain (AID 167); conditions: S. cerevisiae bub3 mutant strain, at 50.0 µM, stronger effect = higher value
Outline: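 Inhibition values come from growth of compound-treated mutant yeast normalised to vehicle-treated controls.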

[6] = NCI Yeast Anticancer Drug Screen. Data for the mlh1 rad18 strain (AID 175); conditions: S. cerevisiae mlh1 rad18 strain growth inhibition; at 50.0 µM; stronger effect = higher value
Outline: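 In this whole-cell yeast screen, a strain with altered DNA damage repair is challenged with compound, and its growth is measured against matched vehicle-treated controls.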

SMILES	growth inhibition [1]	growth inhibition [2]	growth inhibition [3]	growth inhibition [4]	growth inhibition [5]	growth inhibition [6]
O=C(Cc1nc2ccc(C(=O)c3ccccc3)cc2[nH]c1=O)C(=O)Nc1ccccc1[N+](=O)[O-]	2.75%	-15.6%	7.75%	9.35%	6.15%	–
Cc1ccc(/C=C2/N=C(N/N=C\c3ccccc3)NC2=O)cc1	-6.15%	14.9%	-19.4%	1.75%	-9.1%	-41.1%
N#C/C(=C\c1ccc(-c2ccccc2)cc1)C(N)=O	32%	8.6%	–	–	–	–
Cc1ccc(S(=O)(=O)NCN2C(=O)c3ccccc3C2=O)cc1	-3.75%	-3.85%	–	–	–	–
N=C1N=C(N)CS1	2.6%	-10%	3.8%	12.4%	25.9%	–
COc1ccc(C2c3cc4c(c(OC)c3CC3OCC(=O)C32)OCO4)cc1OC (configuration not stated)	4.25%	-15.7%	22.6%	13.1%	1.45%	–
CCCCCCSC[C@H](OC(C)=O)[C@@H](OC(C)=O)[C@@H](OC(C)=O)[C@@H](COC(C)=O)OC(C)=O	-7%	-14.8%	2.65%	-2.95%	9%	–
COc1cc(/C=C2\CN(C)C(=O)C2=O)ccc1O	-11.7%	-27.2%	–	–	–	–
O=C1c2cccnc2-c2nccc3ccnc1c23	75% (active)	58.8%	63%	45.6%	57.5%	-37.7%
O=C1c2ccccc2C(=O)N1/N=C/c1ccc2c(c1)OCO2	22.5%	10.2%	–	–	–	–
O=C1c2ccccc2-c2c1c1ccccc1c(=O)n2-c1cccnc1	63.5%	6.95%	26.2%	32.3%	6%	–
COC(=O)C(C(=O)C(=O)NC1Nc2ccc(C)cc2S1)c1nc2ccc(Cl)cc2[nH]c1=O (configuration not stated)	18.2%	-12.3%	11.5%	21.1%	–	–
COc1ccc2ccccc2c1/C=N/N1CCCCC1	32.3%	19.6%	–	–	–	–
CN(C)c1ccc(/C=N/n2c(-c3ccccc3)nc3ccccc3c2=O)cc1	14.3%	14.2%	43.8%	13.4%	50.8%	-41%
Cc1ccc(OCC2OC(n3cnc4nc(N)nc(Cl)c43)CC2Oc2ccc(C)cc2)cc1 (configuration not stated)	20.2%	28.4%	44.7%	46.5%	49.3%	–
COc1ccc(CNc2ccccn2)cc1	10.9%	13.5%	–	–	–	–
COc1ccc(-c2cc(=O)c3c(O)cc(C)cc3o2)cc1OC	-23.9%	-25.6%	–	–	–	–
N#CC1(C#N)C2CCCCC23OC(=N)C1(C#N)C(c1ccccc1)O3 (configuration not stated)	9.3%	12.2%	-22.7%	-15.3%	-29.9%	-16.6%
OC(c1ccc(F)cc1)(c1cccs1)C1CC1 (configuration not stated)	-9.55%	-4.75%	–	–	–	–
C=C1C(=O)O[C@H]2C[C@@]3(C)[C@H](O)CCC(=C)[C@@H]3[C@@H](OC(C)=O)[C@H]12	2.95%	25.4%	0.05%	-6.7%	-26.8%	–
c1coc(-c2nc(N=C3N=c4ccccc4=N3)[nH]c2-c2ccco2)c1	16.6%	18.9%	–	–	–	–
COc1cc2c(cc1-c1coc3cc(O)ccc3c1=O)OCO2	-12.6%	-24.3%	-15.6%	11.2%	-14.3%	-42.6%
Cc1ccc2oc(C)[n+](CCC(=O)O)c2c1	15.7%	6.45%	–	–	–	–
C/C(=C\COc1cc(O)c2c(c1)C(=O)c1cc(C)cc(O)c1C2=O)CCC1OC1(C)C (configuration not stated)	16.7%	-22.9%	4.55%	-0.65%	-12.4%	–
CCCCCCCCCCCCCCCC(C)(C)O	-29%	–	–	–	–	–
NC(=O)CC1OC(=O)Cc2cc3c(c(O)c21)C(=O)c1c(O)cccc1C3=O (configuration not stated)	1.05%	3.55%	22.4%	27.7%	16.5%	–

SMILES	growth inhibition [1]	growth inhibition [2]	growth inhibition [3]	growth inhibition [4]	growth inhibition [5]	growth inhibition [6]
CCOC(=O)NC(C)(C)CN(C(=O)OCC)C(C)(C)CO	3.5%	-26.2%	–	–	–	–
CC(=O)c1cccc(OCc2ccccc2)c1	6.4%	–	–	–	–	–
CCC(C)NCCNCCNC(C)CC (configuration not stated)	-9%	-11.1%	–	–	–	–
CCC1OC2(C)CC(C#N)(C#N)C1(C#N)C(=N)O2 (configuration not stated)	0.6%	-3.9%	-46.4%	-8.2%	-31.4%	-10.7%
CC1(O)CC2CC1C(C(=O)O)C2C(=O)O (configuration not stated)	-0.85%	-27.6%	–	–	–	–
Cc1ccc(Cl)cc1NCN1C(=O)c2ccccc2C1=O	1.35%	-2.4%	–	–	–	–
N#[N+]c1c(O)cc(S(=O)(=O)O)c2ccccc12	-21.6%	-8.45%	–	–	–	–
CCC(=O)C(CC)c1cccc(OC)c1 (configuration not stated)	16.6%	-3.8%	12.2%	25.3%	–	–
CCN(CC)CCN(C)CC(=O)Nc1ccccc1C	1.9%	6.3%	–	–	–	–
COc1cc(OC)cc(C(=O)Cl)c1	-24.4%	-40%	–	–	–	–
O=C1OC(c2ccc(Cl)cc2)=N/C1=C\c1ccccc1	-4.85%	-5.5%	–	–	–	–
CC/C(Cl)=N\OC(=O)Nc1ccc(OC)cc1	-5.35%	-16.1%	-3.3%	2.6%	1.15%	-68.8%
NNc1[nH]c(=S)[nH]c1C(N)=O	-29.6%	-8.5%	-21.4%	-7.65%	-22.1%	-11.7%
COc1ccc2nc(NC(=O)/C(C#N)=C/c3ccccc3)sc2c1	5.9%	-24.9%	44.6%	-3.3%	-8.95%	-5.7%
CC1CC(=O)N(N(C)C)C2(C#N)C(=O)N=C(N)C12C#N (configuration not stated)	15.4%	22.6%	-16.1%	2.75%	-4%	-4.75%
CCOC(=O)C(=O)C(CCC(=O)c1ccc2ccccc2c1O)C(=O)OCC (configuration not stated)	2.6%	-1.65%	-2.9%	4.25%	0.5%	-35.9%
O=C=NC(c1ccccc1)(c1ccccc1)c1ccccc1	-4.25%	-18.1%	1.65%	11.5%	-5.5%	13.2%
COc1cc2c3cc1Oc1c(OC)c(OC)cc4c1C(Cc1ccc(O)c(c1)-c1cc(ccc1OC)CC3N(C)CC2)N(C)CC4 (configuration not stated)	-1.25%	-6.75%	-2.15%	0.5%	8.85%	-13.7%
N/N=C(\C(=O)Nc1ccc([N+](=O)[O-])cc1)C(C1=Nc2cc([N+](=O)[O-])ccc2NC1)[N+](=O)[O-] (configuration not stated)	34.7%	11.7%	12.8%	-41.5%	5%	16.9%
Cc1ccc(/C=N/Nc2ccccn2)s1	-10.9%	-12.5%	-2%	11.4%	-11.2%	0.7%
O=C(Nc1cccc(NC(=O)C(=O)C2CCC3=C(Sc4ccccc4N3)C2=O)n1)C(=O)C1CCC2=C(Sc3ccccc3N2)C1=O (configuration not stated)	2.5%	13.8%	3%	5.2%	29.9%	1.2%
c1ccc(N(c2ccccc2)c2ccccc2)cc1	5%	-14.7%	1.9%	7.1%	-10.4%	4.05%
C=C(CCC(C(=O)O)C1CCC2(C)C3=C(CCC12C)C1(C)CCC(O)C(C)(C)C1CC3)C(C)C (configuration not stated)	-4%	-29.5%	-0.75%	2.15%	-23.6%	-8.25%
COc1ccc(C)cc1NC(=S)C#N	12.6%	-1.2%	-0.15%	-18.6%	1.3%	-44.9%
C[C@@H]1C[C@@H]2OC(=O)[C@]3(C)[C@H]2[C@@H](OC3(C)O)[C@]2(C)C(=O)C=C[C@@H]12 (some centres not stated)	-27.6%	-45.6%	-40.4%	-12.7%	-48.6%	-35.5%
CCCCCCCCCC(O)CC(=O)c1c(O)cccc1O (configuration not stated)	69.8%	77.2% (active)	82.8% (active)	86.2% (active)	82.1% (active)	78.7% (active)
